PubChem BioAssay AID720690 (Broad Institute, 2013)
Results with a measured potency or affinity are listed apart. Activity calls are given as the source filed them.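 How the source made its calls: active means every repeat run showing a signal drop whose fitted half-maximal concentration is at most twice the top tested concentration; inconclusive means repeat runs disagree, or flat partial drop, or poor fit; inactive means the rest.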

Experiment: HEK293T cytotoxicity, dose response, cytotoxicity control for miR-122 modulator project, cell-based, activator set, cherry-pick (AID 720690)
Details: HEK293T viability, CellTiter-Glo luminescence, 48 h; series mostly up to 26 µM
For CCCNC(=O)C[C@H]1CC[C@@H]2[C@H](COc3ccc(NC(=O)c4cccs4)cc3C(=O)N2C)O1, the outcome was “inactive”.
With CCNC(=O)C[C@H]1CC[C@H]2[C@@H](COc3ccc(NS(C)(=O)=O)cc3C(=O)N2C)O1 the outcome was “inactive”.
For O=C(COC(=O)c1ccccc1)Nc1cc(Cl)ccc1Oc1ccccc1, the outcome was “inactive”.
For CCCC(=O)Nc1ccc2c(c1)C(=O)N(C)[C@@H]1CC[C@H](CC(=O)NCC(F)(F)F)O[C@H]1CO2, the outcome was “inactive”.
In the case of CNC(=O)C[C@H]1CC[C@@H]2[C@H](COc3ccc(NC(=O)c4cccc(OC)c4)cc3C(=O)N2C)O1, the outcome is reported as “inactive”.
In the case of CN1C(=O)c2cc(NC(=O)Cc3ccccc3)ccc2OC[C@H]2O[C@@H](CC(=O)NCc3ccc(Cl)cc3)CC[C@@H]21, the outcome is reported as “inactive”.
For CN(C[C@H]1N[C@@H](CO)[C@@H]1c1ccc(C2=CCCC2)cc1)C(=O)c1ccccn1, the outcome was “inactive”.
With Cc1nn(C)cc1NC(=O)C[C@@H]1CC[C@@H]2[C@H](COc3ccc(NC(=O)Nc4cccc(Cl)c4)cc3C(=O)N2C)O1 the outcome was “inactive”.
For O=C(Nc1ccc(F)cc1)N1C[C@@H]2[C@H](c3ccccc31)[C@H](CO)N2C(=O)Cc1ccccc1, the outcome was “inactive”.
In the case of COC(=O)C[C@H]1CC[C@@H]2[C@@H](COc3ccc(NC(=O)c4cscn4)cc3C(=O)N2C)O1, the outcome is reported as “inactive”.
For C[C@@H]1CN([C@H](C)CO)S(=O)(=O)c2ccc(C#CC3(O)CCCC3)cc2O[C@@H]1CN(C)C(=O)c1cccnc1, the outcome was “inactive”.
With C[C@@H]1CN([C@@H](C)CO)S(=O)(=O)c2ccc(C#CC3CC3)cc2O[C@@H]1CN(C)C(=O)c1cccc(F)c1 the outcome was “inactive”.
For COc1cccc(NC(=O)Nc2ccc3c(c2)C(=O)N(C)[C@@H]2CC[C@H](CC(=O)O)O[C@H]2CO3)c1, the outcome was “inactive”.
In the case of CCOc1cc(-c2nccc3cc(OC)c(OC)cc23)cc(OCC)c1OCC, the outcome is reported as “inactive”.
In the case of COc1ccc(-c2nc(NC(=O)CSc3nnc(C)s3)ns2)cc1, the outcome is reported as “inactive”.
In the case of CO[C@@H]1CN(C)C(=O)c2ccc(NC(=O)c3ccc(Oc4ccccc4)cc3)cc2OC[C@H](C)NC[C@H]1C, the outcome is reported as “inactive”.
With Cc1cccc(NC(=O)Nc2ccc3c(c2)C(=O)N(C)[C@H]2CC[C@@H](CC(=O)NCc4ccccc4Cl)O[C@H]2CO3)c1 the outcome was “inactive”.
With CN1C(=O)c2cc(NC(=O)c3cccc(F)c3)ccc2OC[C@H]2O[C@H](CC(=O)O)CC[C@@H]21 the outcome was “inactive”.
For COc1ccccc1C(=O)N1C[C@@H]2[C@H](c3ccccc31)[C@H](CO)N2CC1CCCC1, the outcome was “inactive”.
For CCCC(=O)Nc1ccc2c(c1)C(=O)N(C)[C@H]1CC[C@H](CC(=O)NCCN3CCCCC3)O[C@@H]1CO2, the outcome was “inactive”.
For CO[C@@H]1CN(C)C(=O)c2cc(NC(=O)Nc3ccc(Cl)c(Cl)c3)ccc2OC[C@H](C)NC[C@H]1C, the outcome was “inactive”.
With CC(=O)N(C[C@H]1N[C@H](CO)[C@@H]1c1ccc(-c2ccccc2)cc1)C(C)C the outcome was “inactive”.
With CN1C(=O)c2cc(NC(=O)Nc3ccccc3F)ccc2OC[C@@H]2O[C@@H](CC(=O)NCc3ccc(-c4ccccc4)cc3)CC[C@H]21 the outcome was “inactive”.
In the case of CCN(C[C@@H]1N[C@H](CO)[C@H]1c1ccc(-c2ccc(F)cc2)cc1)C(=O)COC, the outcome is reported as “inactive”.
For CO[C@@H]1CN(C)C(=O)c2ccc(NS(=O)(=O)c3cccc(F)c3)cc2OC[C@@H](C)NC[C@H]1C, the outcome was “inactive”.
For COc1ccc(S(=O)(=O)Nc2cccc3c2O[C@H](CN(C)CC2CCCCC2)[C@@H](C)CN([C@H](C)CO)C3=O)cc1, the outcome was “inactive”.
For CCN(C[C@H]1N[C@@H](CO)[C@@H]1c1ccc(C2=CCCC2)cc1)C(=O)c1cccnc1, the outcome was “inactive”.
In the case of Cc1ccc(-c2nnn(CC(=O)N(CC(=O)NCC3CCCO3)c3ccccc3)n2)o1 (stereo not given), the outcome is reported as “inactive”.
With C[C@H](CO)N1C[C@H](C)[C@H](CN(C)C(=O)NC2CCCCC2)Oc2ncc(-c3cccc(C(F)(F)F)c3)cc2C1=O the outcome was “inactive”.
With CCCC#Cc1ccc2c(c1)O[C@H](CN(C)C(=O)COC)[C@H](C)CN([C@@H](C)CO)S2(=O)=O the outcome was “inactive”.
With C[C@@H]1CN([C@H](C)CO)C(=O)c2cccc(NC(=O)c3ccc(-c4nccs4)cc3)c2O[C@H]1CN(C)S(=O)(=O)c1ccc(F)cc1 the outcome was “inactive”.
With CCC(=O)N1[C@H](CO)[C@H](c2ccccc2)[C@H]1CN(C(C)C)S(C)(=O)=O the outcome was “inactive”.
In the case of CO[C@@H]1CN(C)C(=O)c2cc(NC(=O)NC(C)C)ccc2OC[C@H](C)N(Cc2cncnc2)C[C@H]1C, the outcome is reported as “inactive”.
For CCCNC(=O)N1C[C@@H]2[C@H](c3ccccc31)[C@@H](CO)N2Cc1cc(F)ccc1F, the outcome was “inactive”.
In the case of CN1C(=O)c2cc(NC(=O)Nc3ccc(Cl)cc3)ccc2OC[C@H]2O[C@H](CC(=O)NCCN3CCCCC3)CC[C@H]21, the outcome is reported as “inactive”.
In the case of CCCNC(=O)Nc1ccc2c(c1)OC[C@H](C)N(CCC)C[C@H](C)[C@H](OC)CN(C)C2=O, the outcome is reported as “inactive”.
With COc1cccc(COc2cc3ccccc3nc2C)c1 the outcome was “inactive”.
With COc1ccccc1CNc1nc(NCC2CC2)nc2ccsc12 the outcome was “inactive”.
For O=C(c1ccco1)N1CCN(C2CC(=O)N(c3ccccc3)C2=O)CC1 (stereo not given), the outcome was “inactive”.
In the case of CN1C(=O)c2cc(NC(=O)c3cccs3)ccc2OC[C@@H]2O[C@H](CC(=O)NCCN3CCCCC3)CC[C@H]21, the outcome is reported as “inactive”.
